From article PMC7862700, “An all-to-all approach to the identification of sequence-specific readers for epigenetic DNA modifications on cytosine”

Tests used:
Experiment in all cases: DAPPL (digital affinity profiling via proximity ligation, sequencing); 10 mM Tris-HCl pH 7.5, 50 mM NaCl, 1 mM DTT, 4% glycerol, room temperature, 30 min; GST-TFs on glutathione beads, 16-mer random dsDNA library, 0.1% formaldehyde crosslink after washing; high values mean tight binding
Details in all cases: protein: recombinant; tags: N-terminal GST; dsDNA, one strand shown
FEV = target: T1, FEV (Homo sapiens, UniProt Q99581 1-238)
T1 sequence: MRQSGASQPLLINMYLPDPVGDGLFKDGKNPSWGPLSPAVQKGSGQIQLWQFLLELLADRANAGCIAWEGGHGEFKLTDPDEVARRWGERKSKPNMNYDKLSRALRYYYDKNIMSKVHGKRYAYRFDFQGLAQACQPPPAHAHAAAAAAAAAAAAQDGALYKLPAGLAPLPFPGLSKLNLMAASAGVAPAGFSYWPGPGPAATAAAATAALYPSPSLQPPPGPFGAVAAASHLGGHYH
Procedure, shortened: (§1)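 Binding signal is given per hexamer as its read frequency for a factor divided by its frequency in the tag-only sample. GST-fused human transcription factors were expressed in yeast, captured on glutathione beads, barcoded with DNA and pooled with that sample, then incubated with 200 nmole of a 16-mer random double-stranded DNA library in Tris/NaCl/DTT/glycerol buffer for 30 min at room temperature. The pools were then washed, crosslinked, proximity-ligated, amplified by PCR and sequenced on an Illumina NextSeq500.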

ETV5 = ETV5 (Homo sapiens, UniProt P41161 1-510)
Sequence of ETV5 (P41161 whole entry): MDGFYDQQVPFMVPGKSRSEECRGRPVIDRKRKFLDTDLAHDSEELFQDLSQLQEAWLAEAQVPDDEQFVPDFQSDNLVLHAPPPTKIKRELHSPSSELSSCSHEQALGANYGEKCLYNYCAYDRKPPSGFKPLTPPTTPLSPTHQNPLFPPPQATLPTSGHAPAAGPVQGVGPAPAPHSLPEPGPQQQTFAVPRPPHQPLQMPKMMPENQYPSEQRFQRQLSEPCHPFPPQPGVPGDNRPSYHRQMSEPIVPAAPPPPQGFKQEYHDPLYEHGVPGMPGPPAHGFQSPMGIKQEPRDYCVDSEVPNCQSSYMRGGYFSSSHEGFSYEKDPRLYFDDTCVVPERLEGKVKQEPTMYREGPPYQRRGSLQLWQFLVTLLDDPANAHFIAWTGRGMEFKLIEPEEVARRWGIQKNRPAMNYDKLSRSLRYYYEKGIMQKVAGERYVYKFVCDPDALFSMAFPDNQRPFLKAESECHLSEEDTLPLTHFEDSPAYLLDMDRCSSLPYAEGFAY
Procedure, shortened: as §1

SPIC = target: T2, SPIC (Homo sapiens, UniProt Q8N5J4 1-248)
T2 sequence: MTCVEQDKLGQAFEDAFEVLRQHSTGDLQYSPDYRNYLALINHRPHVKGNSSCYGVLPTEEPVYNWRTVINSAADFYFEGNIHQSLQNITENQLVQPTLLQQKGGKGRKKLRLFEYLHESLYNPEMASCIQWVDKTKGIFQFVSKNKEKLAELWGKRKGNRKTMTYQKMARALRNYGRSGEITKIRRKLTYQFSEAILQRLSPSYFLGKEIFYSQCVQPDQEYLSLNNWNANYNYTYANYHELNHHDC
Procedure, shortened: as §1

ELF4 = ELF4 (Homo sapiens, UniProt Q99607 1-663)
Sequence of ELF4 (Q99607 whole entry): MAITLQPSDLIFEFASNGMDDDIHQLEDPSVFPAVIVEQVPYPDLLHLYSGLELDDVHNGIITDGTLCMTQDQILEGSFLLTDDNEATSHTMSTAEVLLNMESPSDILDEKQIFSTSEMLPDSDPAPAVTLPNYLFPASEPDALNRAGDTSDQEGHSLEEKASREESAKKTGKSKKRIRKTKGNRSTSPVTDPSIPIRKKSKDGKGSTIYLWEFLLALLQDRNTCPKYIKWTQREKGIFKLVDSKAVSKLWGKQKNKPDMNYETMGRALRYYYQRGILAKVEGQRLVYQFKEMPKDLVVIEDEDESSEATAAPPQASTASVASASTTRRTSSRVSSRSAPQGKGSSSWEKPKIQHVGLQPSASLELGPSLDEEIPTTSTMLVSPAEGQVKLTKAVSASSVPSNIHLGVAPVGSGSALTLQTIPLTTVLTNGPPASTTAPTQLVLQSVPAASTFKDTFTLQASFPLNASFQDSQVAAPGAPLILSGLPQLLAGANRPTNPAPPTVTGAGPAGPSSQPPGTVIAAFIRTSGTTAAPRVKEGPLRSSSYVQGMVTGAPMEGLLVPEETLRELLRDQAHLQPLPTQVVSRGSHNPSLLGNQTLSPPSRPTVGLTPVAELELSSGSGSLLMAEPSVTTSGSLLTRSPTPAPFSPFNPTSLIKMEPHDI
Procedure, shortened: as §1

ELK4 = target: T3, ELK4 (Homo sapiens, UniProt P28324-2 1-405)
T3 sequence: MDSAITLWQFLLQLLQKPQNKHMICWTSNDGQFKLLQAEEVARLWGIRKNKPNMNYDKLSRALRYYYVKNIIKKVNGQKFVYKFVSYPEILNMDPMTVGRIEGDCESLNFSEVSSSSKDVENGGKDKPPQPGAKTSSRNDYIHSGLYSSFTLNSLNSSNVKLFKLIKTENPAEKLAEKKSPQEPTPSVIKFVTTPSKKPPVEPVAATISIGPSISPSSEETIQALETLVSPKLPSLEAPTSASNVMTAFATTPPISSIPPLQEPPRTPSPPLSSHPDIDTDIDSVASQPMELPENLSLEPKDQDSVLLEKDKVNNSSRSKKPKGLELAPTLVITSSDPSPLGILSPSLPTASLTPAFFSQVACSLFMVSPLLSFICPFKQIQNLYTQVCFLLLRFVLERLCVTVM
Procedure, shortened: as §1

ETV2 = target: T4, ETV2 (Homo sapiens, UniProt O00321 1-342)
T4 sequence: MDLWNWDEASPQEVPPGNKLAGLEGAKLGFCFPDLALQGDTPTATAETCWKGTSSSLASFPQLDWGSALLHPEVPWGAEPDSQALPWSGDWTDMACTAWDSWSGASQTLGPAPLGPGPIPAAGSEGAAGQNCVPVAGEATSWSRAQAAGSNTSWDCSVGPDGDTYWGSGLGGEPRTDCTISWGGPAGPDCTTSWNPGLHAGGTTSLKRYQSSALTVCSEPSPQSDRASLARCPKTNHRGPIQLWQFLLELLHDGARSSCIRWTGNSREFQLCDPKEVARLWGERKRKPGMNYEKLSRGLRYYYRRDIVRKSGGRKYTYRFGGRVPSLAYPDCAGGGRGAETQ
Procedure, shortened: as §1

ELF3 = target: T5, ELF3 (Homo sapiens, UniProt P78545 1-371)
T5 sequence: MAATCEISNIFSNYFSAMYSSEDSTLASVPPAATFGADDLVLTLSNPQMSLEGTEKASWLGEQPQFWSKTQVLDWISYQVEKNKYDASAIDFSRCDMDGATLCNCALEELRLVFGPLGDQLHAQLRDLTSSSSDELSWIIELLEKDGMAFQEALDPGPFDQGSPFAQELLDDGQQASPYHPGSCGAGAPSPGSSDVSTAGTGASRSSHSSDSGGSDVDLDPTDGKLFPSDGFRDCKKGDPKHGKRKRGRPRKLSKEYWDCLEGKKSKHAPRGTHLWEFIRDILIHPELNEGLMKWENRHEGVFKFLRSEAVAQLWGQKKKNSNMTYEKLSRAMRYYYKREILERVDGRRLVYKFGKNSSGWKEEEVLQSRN
Procedure, shortened: as §1

ETV1 = ETV1 (Homo sapiens, UniProt P50549 1-477)
Sequence of ETV1 (P50549 whole entry): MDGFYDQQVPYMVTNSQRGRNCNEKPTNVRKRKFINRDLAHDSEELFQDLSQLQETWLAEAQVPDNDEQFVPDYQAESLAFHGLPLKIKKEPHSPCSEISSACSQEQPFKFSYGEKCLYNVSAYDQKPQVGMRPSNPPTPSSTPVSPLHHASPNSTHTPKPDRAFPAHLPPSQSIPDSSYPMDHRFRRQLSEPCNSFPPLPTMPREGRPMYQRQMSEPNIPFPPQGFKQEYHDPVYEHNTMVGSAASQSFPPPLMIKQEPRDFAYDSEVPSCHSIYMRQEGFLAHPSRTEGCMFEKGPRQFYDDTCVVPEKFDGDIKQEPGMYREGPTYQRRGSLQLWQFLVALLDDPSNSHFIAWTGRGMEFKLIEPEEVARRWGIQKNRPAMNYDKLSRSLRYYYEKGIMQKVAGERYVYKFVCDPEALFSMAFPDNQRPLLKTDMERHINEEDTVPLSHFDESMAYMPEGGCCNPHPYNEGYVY
Procedure, shortened: as §1

ERF = target: T6, ERF (Homo sapiens, UniProt P50548 1-548)
T6 sequence: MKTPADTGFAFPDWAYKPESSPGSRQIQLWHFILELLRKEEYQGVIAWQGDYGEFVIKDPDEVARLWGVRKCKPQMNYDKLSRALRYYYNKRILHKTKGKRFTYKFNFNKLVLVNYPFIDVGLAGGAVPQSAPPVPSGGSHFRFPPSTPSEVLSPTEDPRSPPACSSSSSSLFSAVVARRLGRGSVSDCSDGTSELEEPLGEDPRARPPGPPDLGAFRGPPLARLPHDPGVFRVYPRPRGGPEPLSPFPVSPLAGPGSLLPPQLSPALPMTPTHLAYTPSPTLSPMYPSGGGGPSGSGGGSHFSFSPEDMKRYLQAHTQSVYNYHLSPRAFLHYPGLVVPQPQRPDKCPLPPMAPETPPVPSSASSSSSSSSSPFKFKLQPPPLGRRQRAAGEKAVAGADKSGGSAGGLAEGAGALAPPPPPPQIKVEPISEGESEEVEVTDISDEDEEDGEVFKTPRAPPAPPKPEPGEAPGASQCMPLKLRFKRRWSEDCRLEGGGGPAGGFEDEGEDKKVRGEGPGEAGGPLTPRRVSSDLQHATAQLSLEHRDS
Procedure, shortened: as §1

ETV3L = target: T7, ETV3L (Homo sapiens, UniProt Q6ZN32 1-361)
T7 sequence: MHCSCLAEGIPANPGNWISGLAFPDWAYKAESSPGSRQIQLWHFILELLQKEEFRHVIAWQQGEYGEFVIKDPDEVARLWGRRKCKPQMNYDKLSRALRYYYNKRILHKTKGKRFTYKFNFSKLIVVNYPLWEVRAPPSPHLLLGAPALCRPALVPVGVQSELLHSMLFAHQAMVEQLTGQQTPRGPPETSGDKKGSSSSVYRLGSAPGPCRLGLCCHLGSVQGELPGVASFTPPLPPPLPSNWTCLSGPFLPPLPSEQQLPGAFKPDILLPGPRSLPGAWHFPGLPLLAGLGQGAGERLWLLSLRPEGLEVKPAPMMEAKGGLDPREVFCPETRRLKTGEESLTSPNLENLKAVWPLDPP
Procedure, shortened: as §1

ETS2 = target: T8, ETS2 (Homo sapiens, UniProt P15036 1-469)
T8 sequence: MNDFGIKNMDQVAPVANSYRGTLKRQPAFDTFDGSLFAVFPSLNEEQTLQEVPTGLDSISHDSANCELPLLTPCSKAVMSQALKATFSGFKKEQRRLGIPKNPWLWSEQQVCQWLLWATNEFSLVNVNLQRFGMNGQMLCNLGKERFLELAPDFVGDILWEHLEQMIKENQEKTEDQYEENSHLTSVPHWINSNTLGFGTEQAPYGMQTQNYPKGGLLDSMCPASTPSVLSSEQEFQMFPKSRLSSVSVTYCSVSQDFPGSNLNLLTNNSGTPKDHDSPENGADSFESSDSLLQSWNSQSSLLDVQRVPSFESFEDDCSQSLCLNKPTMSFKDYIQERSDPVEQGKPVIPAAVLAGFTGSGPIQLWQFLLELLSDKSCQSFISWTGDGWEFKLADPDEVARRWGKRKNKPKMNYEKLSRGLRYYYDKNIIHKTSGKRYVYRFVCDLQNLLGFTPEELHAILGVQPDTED
Procedure, shortened: as §1

SPDEF = target: T9, SPDEF (Homo sapiens, UniProt O95238 1-335)
T9 sequence: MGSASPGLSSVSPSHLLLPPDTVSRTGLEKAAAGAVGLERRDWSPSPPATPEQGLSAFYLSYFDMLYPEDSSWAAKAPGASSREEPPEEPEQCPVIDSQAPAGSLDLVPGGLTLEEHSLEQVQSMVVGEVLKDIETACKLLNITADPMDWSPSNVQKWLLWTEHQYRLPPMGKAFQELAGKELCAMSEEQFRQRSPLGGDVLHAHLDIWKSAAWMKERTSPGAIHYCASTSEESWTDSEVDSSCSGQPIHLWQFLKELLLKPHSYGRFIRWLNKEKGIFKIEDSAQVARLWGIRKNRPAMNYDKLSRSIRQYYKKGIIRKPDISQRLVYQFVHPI
Procedure, shortened: as §1

ETV7 = target: T10, ETV7 (Homo sapiens, UniProt Q9Y603 1-341)
T10 sequence: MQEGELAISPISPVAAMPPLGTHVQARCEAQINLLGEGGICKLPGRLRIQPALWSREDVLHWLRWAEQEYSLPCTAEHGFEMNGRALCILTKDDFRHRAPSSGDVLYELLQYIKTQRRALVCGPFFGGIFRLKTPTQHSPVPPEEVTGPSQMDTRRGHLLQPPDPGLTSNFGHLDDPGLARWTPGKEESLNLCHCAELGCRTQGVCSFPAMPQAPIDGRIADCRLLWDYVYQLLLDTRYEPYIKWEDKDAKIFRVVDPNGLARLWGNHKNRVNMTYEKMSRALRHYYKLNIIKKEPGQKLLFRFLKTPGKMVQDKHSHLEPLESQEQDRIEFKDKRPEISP
Procedure, shortened: as §1

ELF5 = target: T11, ELF5 (Homo sapiens, UniProt Q9UKW6-2 1-255)
T11 sequence: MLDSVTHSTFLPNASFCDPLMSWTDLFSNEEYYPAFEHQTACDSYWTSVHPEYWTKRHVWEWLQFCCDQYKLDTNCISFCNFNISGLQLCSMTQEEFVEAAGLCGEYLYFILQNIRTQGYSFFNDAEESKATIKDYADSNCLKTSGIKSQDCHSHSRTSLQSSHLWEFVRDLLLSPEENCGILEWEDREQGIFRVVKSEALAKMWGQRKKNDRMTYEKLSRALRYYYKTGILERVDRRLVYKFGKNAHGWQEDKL
Procedure, shortened: as §1

ETV3 = target: T12, ETV3 (Homo sapiens, UniProt P41162-2 1-143)
T12 sequence: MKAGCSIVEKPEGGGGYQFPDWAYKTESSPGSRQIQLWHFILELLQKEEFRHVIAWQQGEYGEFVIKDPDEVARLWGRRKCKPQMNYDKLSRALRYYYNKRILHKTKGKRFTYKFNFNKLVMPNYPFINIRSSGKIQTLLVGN
Procedure, shortened: as §1

ETV6 = ETV6 (Homo sapiens, UniProt P41212 1-452)
Sequence of ETV6 (P41212 whole entry): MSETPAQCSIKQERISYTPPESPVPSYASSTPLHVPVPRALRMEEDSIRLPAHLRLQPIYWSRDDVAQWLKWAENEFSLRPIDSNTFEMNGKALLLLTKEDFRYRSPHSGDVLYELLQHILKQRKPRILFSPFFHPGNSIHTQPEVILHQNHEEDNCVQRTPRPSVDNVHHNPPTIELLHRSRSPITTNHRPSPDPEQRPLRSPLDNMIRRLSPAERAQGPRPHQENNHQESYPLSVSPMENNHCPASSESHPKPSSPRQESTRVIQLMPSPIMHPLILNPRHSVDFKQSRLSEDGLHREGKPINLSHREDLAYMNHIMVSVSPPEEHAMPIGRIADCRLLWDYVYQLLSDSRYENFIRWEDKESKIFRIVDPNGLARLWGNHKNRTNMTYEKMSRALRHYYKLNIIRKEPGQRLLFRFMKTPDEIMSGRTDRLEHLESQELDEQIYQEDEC
Procedure, shortened: as §1

ACAGGA
binding signal (FEV): 1.18 fold enrichment (6-mer frequency, TF over GST control)
binding signal (ETV5): 1.19 fold enrichment (6-mer frequency, TF over GST control)
binding signal (SPIC): 1.07 fold enrichment (6-mer frequency, TF over GST control)
binding signal (ELF4): 1.04 fold enrichment (6-mer frequency, TF over GST control)
binding signal (ELK4): 1.04 fold enrichment (6-mer frequency, TF over GST control)
binding signal (ETV2): 1.06 fold enrichment (6-mer frequency, TF over GST control)
binding signal (ELF3): 1.15 fold enrichment (6-mer frequency, TF over GST control)
binding signal (ETV1): 1.16 fold enrichment (6-mer frequency, TF over GST control)
binding signal (ERF): 1.03 fold enrichment (6-mer frequency, TF over GST control)
binding signal (ETV3L): 1.11 fold enrichment (6-mer frequency, TF over GST control)
binding signal (ETS2): 1.16 fold enrichment (6-mer frequency, TF over GST control)
binding signal (SPDEF): 1.37 fold enrichment (6-mer frequency, TF over GST control)
binding signal (ETV7): 1.11 fold enrichment (6-mer frequency, TF over GST control)
binding signal (ELF5): 1.28 fold enrichment (6-mer frequency, TF over GST control)
binding signal (ETV3): 1.15 fold enrichment (6-mer frequency, TF over GST control)
binding signal (ETV6): 1.19 fold enrichment (6-mer frequency, TF over GST control)
